RORgamma inh – blocks mouse ROR gamma transcriptional activity; P51450; Drosophila S2 Gal4-RORgamma UAS-luciferase reporter, 20 h; Potency, µM (highest dose often 53.6 µM), for the others: top-dose activity change, negative = inhibition, hits mostly inhibitors; 310,000 compounds, 5.4% hits; AID 2551; further: on the % scale 0 is the no-effect control and ±100 the full control effect; nearly all actives have a fitted effect of over 60% in size
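ROR gamma transcriptional activity was tracked as Gal4-UAS luciferase output in stably transfected Drosophila Schneider cells, with compound added 1 hr before 700 uM copper sulfate induction and a 20 hr ambient-temperature incubation.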
ClpP mod – qHTS Assay for Activators of ClpP; purified B. subtilis ClpP, FRET peptide cleavage, 20 min; Potency, µM (titrated, usually from 57.5 µM), inactives show top-dose activity change, negative = active; 340,000 compounds, 1.9% hits; active means well fitted falling curve with a large enough effect; inconclusive means small, poorly fitted or top-dose-only effect; inactive means no such curve, though single readings can be large or run the other way; further: the source files actives as falling curves though it sought activators and does not explain the sign; nearly all actives have a fitted effect of over 65% in size
Target sequence (P80244 whole entry, looked up): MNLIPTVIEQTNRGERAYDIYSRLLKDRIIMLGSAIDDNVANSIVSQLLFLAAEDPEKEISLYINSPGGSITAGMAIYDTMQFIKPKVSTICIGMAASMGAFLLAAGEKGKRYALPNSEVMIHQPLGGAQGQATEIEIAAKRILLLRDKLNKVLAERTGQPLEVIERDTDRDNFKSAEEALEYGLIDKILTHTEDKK
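FRET quenching reversal measured ClpP activation: 10 microg/mL B. subtilis ClpP at pH 8 with the FRET-FV decapeptide, read at 430 nm after 320 nm excitation. The 20-min minus 0-min signal was scaled between DMSO/no-enzyme wells and ADEP (5.8 microM final).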
Gal4-VP16 FLuc – inhibits Gal4-VP16 luciferase reporter, ROR gamma counter-screen. Drosophila S2 Gal4-VP16 UAS-luciferase, luminescence, 20 h. Potency, µM (highest dose often 53.6 µM), without a hit: at the highest dose activity, negative = inhibition, most hits filed as inhibitors. 310,000 compounds, 3.5% hits. AID 2546;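 further: Gal4-VP16 expression switched on by copper sulfate through the metallothionein promoter; on the % scale 0 is the no-effect control and ±100 the full control effect; nearly all actives have a fitted effect of over 50% in size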
Epigenetic reg – epigenetic control regulation, reporter derepression | murine LDR cells, GFP reporter derepression, 30 h | Potency, µM (doses to about 53.9 µM), for inactives: at the highest dose GFP activation, most hits filed as activators | 280,000 compounds, 0.2% hits | AID 1865; further: % of control where 0% means no effect; nearly all actives have a fitted effect of over 60% in size
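Murine LDR cells bearing a silenced CMV-driven GFP reporter were exposed to compound for 30 h at 37 C. After PBS washes, GFP-positive cells (20-120 um objects) counted by laser-scanning microplate cytometry.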
PINK1 modulator – PINK1 expression modulation; PINK1 immunofluorescence, high-content cytometry, 24 h; Potency, µM (top dose mostly 76.6 µM), inactives show top-dose activation (PINK1 increase), usual class: activators; 410,000 compounds, 0.2% hits; AID 624263; active means well fitted activation curve with a large enough effect; inconclusive means small, poorly fitted or top-dose-only effect; cell line not stated here; further: % of control where 0% means no effect; nearly all actives have a fitted effect of over 65% in size
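A stable cell line was treated with compounds at 5 concentrations for 24 hours, with CCCP as control. PINK1 levels and mitochondrial localization were measured by immunofluorescence with mitochondrial, cell and nuclear markers after fixation, read by laser-scanning cytometry.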
Sfp inh – inhibitors of Bacillus subtilis Sfp phosphopantetheinyl transferase; Q9F4F7; Biochemical Sfp PPTase activity, qHTS; Potency, µM, inactives show largest response in the series, negative = inhibition, actives largely listed as inhibitors; 310,000 compounds, 3.5% hits; AID 1490;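 further: the enzyme is Sfp with the accession as filed and its product quenches rhodamine fluorescence; 0% = enzyme reaction without inhibitor and -100% = no enzyme wells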
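Compounds were incubated with enzyme (final 15 nM) for 15 min at room temperature before substrate addition started the reaction. Fluorescence at 525 nm excitation, 598 nm emission was recorded immediately and after 30 minutes.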
* marks the source's active call; other numbers are inactive results; ? = inconclusive; . = no result given; [ ] = remark or other dose. This is a sample that favours compounds with a hit; in the whole collection about 8.1% have one here. Unless noted, the call rests on the fitted dose curve; in most records, active means well fitted curve in the direction sought with a large enough effect; inconclusive means small, poorly fitted or top-dose-only effect, or another doubt; inactive means no such curve, though single readings can be large; an effect the other way counts as inactive or inconclusive. Potency means the concentration at half of the fitted maximal effect.

SMILES	RORgamma inh	ClpP mod	Gal4-VP16 FLuc	Epigenetic reg	PINK1 modulator	Sfp inh
O=C(CN1C(=O)CCc2cc(S(=O)(=O)N3CCOCC3)ccc21)NCc1ccccc1	.	-1%	.	-5%	0%	.
CC(=O)Oc1ccc(/C=C2\C=C(c3ccc(C)cc3)OC2=O)cc1	0.45µM*	.	?	.	-3%	20%
C=C(C(=O)c1ccccc1)C(C)CC(=O)c1ccccc1 (stereo unspecified)	?	-9%	18µM*	0%	2%	-6%
Nc1cc2sc(-c3ccc(C(=O)O)cc3)nc2cc1Cl	10µM*	4.5µM*	11µM*	0%	1%	22%
CCC(C)(C)n1nnnc1C(c1ccc2ncccc2c1)N1CCN(c2nc3ccccc3s2)CC1 (stereo unspecified)	?	-4%	3%	4%	?	-14%
COc1ccc(-n2c(-c3ccc(Cl)cc3)c[n+]3c2CCCCC3)cc1	31%	2%	-11%	0%	-1%	8%
COC(=O)c1cc2c(ccn2-c2ccc(F)cc2)n1CC(=O)C(C)(C)C	15%	25µM*	-13%	-2%	1%	-9%
CCOC(=O)c1ccc(C(=O)NNC(=O)C2C3C=CC(C3)C2C(=O)O)cc1 (stereo unspecified)	20%	-3%	1%	.	2%	50µM*
O=c1ccc2c(-c3ccccc3)c3ccc(O)cc3oc-2c1	2%	.	3%	.	0%	32µM*
N[C@H](CO)C(=O)O	-18%[10 µM]	.	-5%	0%	.	-4%
N#Cc1ccc(/C=C2/C=Cc3ccccc32)cc1	.	-2%	.	.	.	.
Cc1ccc(/C=C2\SC(=S)N(CCCC(=O)Nc3nccs3)C2=O)cc1	20%	-1%	-1%	2%	17%	?
CC(=O)Nc1ccc(S(=O)(=O)NC(CC(=O)N(C)Cc2ccccc2)C(C)C)cc1 (stereo unspecified)	0%	14µM*	1%	-1%	0%	13%
Cc1ccc(NS(=O)(=O)c2ccc(NC(=O)C3CCCO3)cc2)cc1 (stereo unspecified)	?	32µM*	18µM*	-1%	2%	?
Cc1ccc(-n2c(=O)c3c(cnn3C)n(Cc3ccc(Cl)cc3)c2=O)cc1	.	-4%	.	0%	1%	.
COc1ccc(CS(=O)(=O)/C(Cl)=C(/Cl)C(=O)Nc2ccc(OC)nc2)cc1	5µM*	5%	3.2µM*	?	-3%	1%
N#CC(C#N)=C1C=CC=CN1/C(=C\c1ccccc1)C(=O)c1cccs1	14%	-17%	?	?	1%	2.2µM*
CC(=O)N(C)c1ccc(NC(=S)Nc2ccc(C(C)C)cc2)cc1	7.1µM*	-1%	22µM*	1%	2%	-11%
CCN1CCN(c2cc(C)c3cc(NC(=O)Cc4ccccc4OC)ccc3n2)CC1	-2%	28µM*	22%	0%	-1%	28%
N/C(=N\OC(=O)c1ccncc1)c1cccc([N+](=O)[O-])c1	7%	.	-1%	.	1%	-21%
Cc1ccc(OCC(=O)Nc2cccc(OCc3cc(=O)n4ccccc4n3)c2)cc1C	.	-21%	.	3%	2%	.
C/C(=N\NC(=S)NCc1ccccc1)c1cccc(Br)c1	?	.	2%	1%	7%	2%
Cc1cc(N2CCN(C)CC2)nc2ccc(NC(=O)CCC(=O)NCc3ccco3)cc12	-11%	22µM*	-3%	-2%	2%[38.3 µM]	5%
Cc1cc([N+](=O)[O-])cc(/C=N/n2c(C)nc3ccccc3c2=O)c1O	13µM*	.	5%	2%	5%	19%
COc1ccc(-c2noc(N3CCC(C(=O)N4CCN(c5ccccc5F)CC4)CC3)n2)cc1	.	1%	.	6%	0%	.
COc1ccc(/C=N\NC(=O)c2cc(O)c(O)c(O)c2)cc1CN1CCN(c2ccc(F)cc2)CC1	-13%	-5%	-3%	-1%	0%	14µM*
O=C(OCc1ccc(Br)cc1)c1cccnc1	-13%	-7%	3%	.	3%	7%
CCOc1ccccc1NC(=O)Cn1c(=O)n(-c2ccc(C)c(C)c2)c(=O)c2oc3ccccc3c21	.	1%	.	?	3%	.
